Screens (PubChem)
Most compounds without a hit are left out; they make up all but 0.88% or so of the library.
BLM helicase inh-1: blocks DNA unwinding by human BLM helicase. 350,000 compounds, 0.2% hits. recombinant BLM DNA unwinding, fluorescence dequenching. Potency, µM (doses to about 56.1 µM), most hits filed as inhibitors. P54132. AID 2528; also: nearly all actives have a fitted effect of over 35% in size
KAT2A inh: inhibitors of human GCN5L2 histone acetyltransferase; Potency, µM (doses to about 58.9 µM), most hits filed as inhibitors; Q92830; GCN5L2 HAT assay, ThioGlo1 CoA-SH fluorescence; 390,000 compounds, 0.21% hits
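GCN5L2 (20 nM) in 50mM HEPES pH 7.5, 0.1mM EDTA, 0.01% Tween-20 preincubated 15 min with compounds at room temperature. Reaction started with H3(1-25) 75uM, acetyl-CoA 70uM, ThioGlo1 50uM; CoA-thiol fluorescence (Ex340/Em540) read at 0 and 20 min.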
APE1 inh: APE1 (human) endonuclease inhibition | recombinant APE1, TAMRA/BHQ-2 abasic DNA cleavage fluorescence | P27695 | 350,000 compounds, 0.35% hits | Potency, µM (series often up to 65.8 µM), most hits filed as inhibitors; also: nearly all actives have a fitted effect of over 55% in size
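Measures dequenching upon AP-site incision of a 5'-TAMRA/3'-BHQ-2 THF-containing duplex, 50 nM; human APE1 0.75 nM after 15 min room-temperature exposure to compound; kinetic three-point read at one-minute spacing.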
ERG Ets-DNA blk: inhibitors of human ERG Ets domain-DNA interaction | fluorescence polarization, His-ERG Ets domain / labelled DNA | Potency, µM (series often up to 76.9 µM), most hits filed as inhibitors | 370,000 compounds, 0.028% hits | AID 624246; active = well fitted inhibition curve with a large enough effect in the polarisation, with a control signal flat; inconclusive = small, poorly fitted or top-dose-only effect, or effect the other way, or a change in a side signal; inactive = no such curve, though single readings can be large or run the other way; the % refers to the polarisation;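 also: polarization taken with two DNA probes labelled with fluorescein and Texas red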
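His-tagged ERG Ets domain (1 uM in the protein solution; 300mM KCl, 50mM Tris-HCl, 1mM EDTA, 1mM DTT, pH 7.5) received compound, then a probe mix of 5 nM fluorescein-DNA and 100nM Texas-615-DNA. Fluorescence polarization was read for both dyes.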
WRN helicase inh-1: blocks human WRN helicase. WRN helicase unwinding, fluorescent forked duplex, kinetic. Q14191. 360,000 compounds, 0.46% hits. Potency, µM (doses to about 114 µM), actives largely listed as inhibitors; also: nearly all actives have a fitted effect of over 55% in size
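WRN at 20 nM final preincubated with compound 15 min at room temperature; reaction started with 100 nM fluorophore/quencher forked duplex oligonucleotide and 2 mM ATP final. Unwinding followed kinetically by red fluorescence (ex 525, em 598 nm).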
RECQ1 helicase: RECQ1 (human) helicase inhibition; P46063; RECQ1 DNA unwinding, red fluorescence kinetic read; Potency, µM (highest dose often 57.3 µM), most hits filed as inhibitors; 240,000 compounds, 0.54% hits; also: nearly all actives have a fitted effect of over 30% in size
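RECQ1T1 50 nM; forked duplex (20 bp + 30-nt ss tails) 200 nM, ATP 2 mM final; pH 8.0, 2 mM MgCl2, 2.5 ug/ml poly(dI-dC); 15 min compound preincubation; discontinuous kinetic read over 2 h at RT.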
WRN helicase inh-2: WRN helicase inhibition, cherry-pick retest. shares compounds with WRN helicase inh-1. WRN helicase DNA unwinding, fluorescence kinetic. Potency, µM (titrated, usually from 57.1 µM), hits mostly inhibitors. 610 compounds, 63% hits. AID 720497; also: nearly all actives have a fitted effect of over 65% in size
TO DNA binding: binds DNA, flagged in WRN inhibitor counterscreen; thiazole orange DNA binding displacement, fluorescence; 610 compounds, 10% hits; shares compounds with WRN helicase inh-1; Potency, µM (doses to about 57.1 µM), usual class: inhibitors;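 also: drop in dye fluorescence marks compound binding to DNA; nearly all actives have a fitted effect of over 60% in size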
BLM helicase inh-2: BLM helicase inhibition, WRN selectivity check | shares compounds with WRN helicase inh-1 | Recombinant BLM helicase DNA unwinding, red fluorescence | Potency, µM (top dose mostly 57.1 µM), actives largely listed as inhibitors | 610 compounds, 60% hits | AID 720503; also: nearly all actives have a fitted effect of over 60% in size
Of the large screens only hits and unclear results are named; the others gave an inactive call (follow-up assays come after a bar, where shown). Unless noted, calls follow the shape of the dose curve; as a rule, active = well fitted curve in the direction sought with a large enough effect; inconclusive = small, poorly fitted or top-dose-only effect, or another doubt; inactive = no such curve, though single readings can be large; an effect the other way counts as inactive or inconclusive.

CC(=O)Nc1ccc(NC(=O)C(C)Sc2nc3ccccc3c(=O)n2CC2CCCO2)cc1 (centres undefined)	none (no result: BLM helicase inh-1, RECQ1 helicase)
COc1cc(C[C@@H](C)[C@@H](C)Cc2ccc(O)c(OC)c2)ccc1O	none (no result: BLM helicase inh-1, RECQ1 helicase)
CSc1nc(SCCO)c2sc3nc(-c4ccco4)c4c(c3c2n1)CC(C)(C)OC4	BLM helicase inh-1 13µM, KAT2A inh 13µM, APE1 inh inconclusive, WRN helicase inh-1 50µM, RECQ1 helicase 13µM | WRN helicase inh-2 7.6µM | TO DNA binding 15µM | BLM helicase inh-2 2.2µM
O=C(CSc1nnc(SCc2ccccc2)s1)N/N=C/C=C/c1ccccc1[N+](=O)[O-]	none
COc1ccccc1-n1c(SCC(=O)Nc2ccc(C)cc2)nc(O)cc1=O	none
CNc1ncnc2ccc(-c3c(C)noc3C)cc12	none (no result: BLM helicase inh-1, ERG Ets-DNA blk, WRN helicase inh-1, RECQ1 helicase)
Cc1ccc2c(c1)c(/C=C/c1cc[n+](C)cc1)c(C)n2C	WRN helicase inh-1 40µM (no result: RECQ1 helicase) | WRN helicase inh-2 22µM | TO DNA binding inactive | BLM helicase inh-2 inactive
COc1ccc(-c2c(C3C4C=CCCC4(C)C(=O)N3Cc3ccccc3)ccc3ccccc23)cc1OC (centres undefined)	none (no result: KAT2A inh, ERG Ets-DNA blk, WRN helicase inh-1)
COc1ccc(-c2cn3nc(N4CCC(C(=O)NCc5ccccc5F)CC4)sc3n2)cc1	none (no result: APE1 inh, WRN helicase inh-1, RECQ1 helicase)
CNc1ncnc2c1cnn2-c1ccc(C)c(C)c1	none (no result: APE1 inh, WRN helicase inh-1, RECQ1 helicase)
O=C(c1nnsc1S(=O)(=O)c1ccc(Cl)cc1)N1CCOCC1	none
COc1cc2c(cc1OC)C(=O)N(C)CC2	none
CN1CCN(Cc2c(O)ccc3cc(-c4ccc(Cl)cc4)c(=O)oc23)CC1	KAT2A inh inconclusive (no result: APE1 inh, WRN helicase inh-1, RECQ1 helicase)
Cc1ccc(CSc2nc3cccnc3n2Cc2ccc(C(=O)NC3CCCCC3)cc2)cc1	none (no result: APE1 inh, WRN helicase inh-1, RECQ1 helicase)
CCOC(=O)c1sc2ncn(CC(=O)Nc3ccc(OCC)cc3)c(=O)c2c1C	none (no result: APE1 inh, WRN helicase inh-1, RECQ1 helicase)
COc1cc(/C=N/N=C2/SCC(=O)N2c2ccc(O)cc2)ccc1O	WRN helicase inh-1 79µM | WRN helicase inh-2 inactive | TO DNA binding inactive | BLM helicase inh-2 inactive
CCN1/C(=C/c2ccc3cc(C)ccc3[n+]2CC)Sc2cc(C)c(C)cc21	WRN helicase inh-1 50µM | WRN helicase inh-2 24µM | TO DNA binding 22µM | BLM helicase inh-2 inconclusive
Oc1ccc(-c2cn3c(n2)SCC3)cc1	none
CCOC(=O)c1c(C)n(-c2ccccc2)c2ccc(OC(=O)c3cccc(OC)c3OC)cc12	none (no result: APE1 inh, WRN helicase inh-1, RECQ1 helicase)
CC(C)N1CCc2c(sc(NC(=O)c3cc4cc([N+](=O)[O-])ccc4s3)c2C(N)=O)C1	BLM helicase inh-1 inconclusive, WRN helicase inh-1 79µM | WRN helicase inh-2 17µM | TO DNA binding 17µM | BLM helicase inh-2 14µM
O=C1C(Cl)=C(NCCc2ccccc2)C(=O)c2ccccc21	WRN helicase inh-1 28µM (no result: BLM helicase inh-1, KAT2A inh, APE1 inh, RECQ1 helicase) | WRN helicase inh-2 inconclusive | TO DNA binding inactive | BLM helicase inh-2 17µM
O=C(Nc1c(Cl)cccc1Cl)C1CCN(C(=O)c2cccs2)CC1	none (no result: RECQ1 helicase)
CN1CCN(C(=S)C(=O)Nc2ccc(Br)cc2)CC1	WRN helicase inh-1 45µM | WRN helicase inh-2 inactive | TO DNA binding inactive | BLM helicase inh-2 inactive
CCn1c(CCC(=O)O)nc2cc(S(=O)(=O)N(C)C)ccc21	none
Cc1ccc(S(=O)(=O)c2ccc([N+](=O)[O-])cn2)cc1	WRN helicase inh-1 inconclusive (no result: RECQ1 helicase) | WRN helicase inh-2 inactive | TO DNA binding inactive | BLM helicase inh-2 inactive
